Assay results: PubChem BioAssay (EPA / NIEHS)
Values joined by “and” are separate entries in the source; they are usually repeats but may differ in a detail not shown here. Equal values may be shown once. Results filed as inconclusive are left out. Active and inactive are the calls of the source. The calls were made as follows, unless noted: active = hit-call score of the fitted dose curve at least 0.9, where 1 is the maximum; inactive = score below 0.9.

What was measured:
[1] = target: Nucleoli Translocation, AR (gene 367) (UniProt P10275); assay: UPITT_HCI_U2OS_AR_TIF2_Nucleoli_Antagonist: University of Pittsburgh U2OS Androgen Receptor-Transcriptional Intermediary Factor 2 (AR-TIF2) Antagonism High Content Imaging Assay for Nucleoli Translocation (AID 2283997; active = hit-call score of the fitted dose curve at least 0.9, where 1 is the maximum)
Procedure, shortened: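 U2OS cells co-expressing red-fluorescent-tagged human AR and green-fluorescent-tagged TIF2, imaged by high-content microscopy for nucleolar red fluorescence. Antagonist mode against DHT; primary screen at 20 uM final (0.2% DMSO).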

[2] = target: Nucleoli Translocation, AR (gene 367) (UniProt P10275); assay: UPITT_HCI_U2OS_AR_TIF2_Nucleoli_Agonist: University of Pittsburgh U2OS Androgen Receptor-Transcriptional Intermediary Factor 2 (AR-TIF2) Agonism High Content Imaging Assay for Nucleoli Translocation (AID 2283998; active = hit-call score of the fitted dose curve at least 0.9, where 1 is the maximum)
Procedure, shortened: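 RFP-AR / GFP-TIF2 cells; cpds diluted in serum-free medium; single-point screen 20 uM final (0.2% DMSO), actives confirmed in triplicate; conc-response 0.195–50 uM final (0.5% DMSO). Readout: nucleolar red fluorescence, positive direction vs DMSO.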

[3] = CCTE_Harrill_HTTr_Viability_MCF7: CCTE's 6-hour Cell Viability Assessment for the High-Throughput Transcriptomics (HTTr) Platform, in MCF-7 cells cultured in DMEM + 10% fetal bovine serum, Harrill Lab (AID 2284010)
Procedure, shortened: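 MCF-7 cells in DMEM + 10% FBS, 384-well, exposed 6 h to an eight-point dilution series. Membrane integrity scored by high-content imaging of propidium iodide exclusion; bidirectional fit versus DMSO.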

[4] = CCTE_Harrill_HTTr_Apoptosis_MCF7: CCTE's 6-hour Apoptosis Assessment for the High-Throughput Transcriptomics (HTTr) Platform, in MCF-7 cells cultured in DMEM + 10% fetal bovine serum, Harrill Lab (AID 2284011)
Procedure, shortened: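 Read-out: CellEvent Caspase 3/7 Green signal by high content imaging, gain-of-signal indicating apoptosis. MCF-7 cells, DMEM + 10% FBS, eight-point dilution series, 6 h exposure. Curves fitted bidirectionally relative to DMSO negative control.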

[5] = CCTE_Harrill_HTTr_CellCount_MCF7: CCTE's Cell Proliferation Assessment for the High-Throughput Transcriptomics (HTTr) Platform, Harrill Lab (AID 2284012; active = hit-call score of the fitted dose curve at least 0.9, where 1 is the maximum;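 also: cells exposed to compound for six hours; intended direction is loss of nuclei count meaning fewer cells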)
Procedure, shortened: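 MCF7 cells exposed 6 hours to an eight-point dilution series; Hoechst-stained nuclei counted by high-content imaging. Bidirectional curve fitting against DMSO baseline.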

DIO1 (gene 1733) = assay: CCTE_GLTED_hDIO1: CCTE's human Deiodinase 1 (DIO1) Inhibition Assay, Great Lakes Toxicology and Ecology Division (GLTED) Lab (AID 2283987; active = hit-call score of the fitted dose curve at least 0.9, where 1 is the maximum;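 also: isolated human DIO1 enzyme in a cell-free setup rather than cells; enzyme activity read as free iodide liberated from substrate via Sandell-Kolthoff colorimetry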)
Procedure, shortened: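 Steps: human DIO1 enzyme plus test chemical, 3 h incubation; free iodide then quantified in a second Sandell-Kolthoff step by absorbance. DMSO served as negative control and baseline.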

[6] = CCTE_Simmons_MITO_basal_resp_rate: CCTE's HepG2 Seahorse XF Respirometric Screening Assay at Basal Respiratory State, Simmons Lab (AID 2284001); details: actives raise or lower the signal
Procedure, shortened: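 HepG2 oxygen consumption on Seahorse XF96 after compound injection, 7 concentrations 125 nM–100 uM final, reads every 6 min over 72 min. Triplicate biological replicates; bidirectional fit vs DMSO; fenpyroximate and 2,4-dinitrophenol controls.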

[7] = CCTE_Simmons_MITO_max_resp_rate: CCTE's HepG2 Seahorse XF Respirometric Screening Assay at Maximal Respiratory State [uncoupled], Simmons Lab (AID 2284002); details: actives raise or lower the signal
Procedure, shortened: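 HepG2, Seahorse XF96, maximal OCR post-FCCP. Cpd 125 nM–100 uM final (7 conc), n=3 biological. Kinetic reads every 6 min (3 min mix/3 min measure) over 72 min; fit bidirectional vs DMSO.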

[8] = CCTE_Simmons_MITO_inhib_resp_rate: CCTE's HepG2 Seahorse XF Respirometric Screening Assay at Inhibited Respiratory State [full ETC block], Simmons Lab (AID 2284006); details: actives raise or lower the signal
Procedure, shortened: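 HepG2 oxygen consumption was measured by Seahorse XF after compound, FCCP, then rotenone/antimycin A injections. Seven concentrations from 125 nM to 100 uM (final) were tested, with 6-min kinetic reads over 72 minutes. Inhibited-state OCR was fitted bidirectionally against DMSO.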

[9] = CCTE_Shafer_MEA_acute_spike_number: CCTE's Neural Acute Assay for Total Number of Spikes, Shafer Lab (AID 2284008);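 as to AC50: curve fitted for decrease in spike count so AC50 reflects inhibitors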
Procedure, shortened: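 Rat cortical cultures, DIV 13/15, 37 C. 40 min baseline rec, cpd 0.03-40 uM, 40 min post-dose rec. Band-pass 300-5000 Hz, spike threshold 8x rms; % change in spike count per well, DMSO neg ctrl, loss-of-signal fit.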

[10] = CCTE_Shafer_MEA_acute_firing_rate_mean: CCTE's Neural Acute Assay for Mean Firing Rate, Shafer Lab (AID 2284009);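 also: analyzed for loss of signal so actives lower firing rate relative to DMSO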
Procedure, shortened: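 Rat primary cortical neurons on 48-well MEA plates, dosed at 0.03-40 uM on DIV 13 or 15; 40 min spontaneous activity recorded at 37 C before and after compound. Spike rate per electrode averaged per well, expressed as percent change from baseline.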

[11] = CCTE_Shafer_MEA_acute_burst_number: CCTE's Neural Acute Assay for Single-Electrode Bursts, Shafer Lab (AID 2284013)
Procedure, shortened: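 Primary rat cortical neurons on 16-electrode MEA wells, treated on DIV 13 or 15 with compound at 0.03-40 uM. Single-electrode burst count from 40-min recordings at 37 C before and after exposure; percent change from baseline per well, DMSO negative control.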

[12] = CCTE_Shafer_MEA_acute_burst_duration_mean: CCTE's Neural Acute Assay for Mean Burst Duration, Shafer Lab (AID 2284014);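 also: hits are decreases in mean burst duration relative to DMSO controls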
Procedure, shortened: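 Rat primary cortical neurons on 48-well MEA, treated at DIV 13 or 15 with 0.03-40 uM in at least 3 wells. Value is percent change in mean burst duration, comparing 40 min recordings at 37 C before and during exposure.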

[13] = CCTE_Shafer_MEA_acute_per_burst_spike_number_mean: CCTE's Neural Acute Assay for Average Number of Spikes Per Burst, Shafer Lab (AID 2284015);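 also: hits are decreases in mean spikes per burst versus baseline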
Procedure, shortened: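 Percent change in mean spikes per single-electrode burst is compared between a 40 min baseline and a 40 min recording with compound (0.03-40 uM). Cultures were rat cortical neurons on MEA plates at DIV 13 or 15, recorded at 37 C, with DMSO as the negative control.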

[14] = CCTE_Shafer_MEA_acute_interburst_interval_mean: CCTE's Neural Acute Assay for Mean Interburst Interval, Shafer Lab (AID 2284016);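 also: percent change of mean interburst interval versus each well's own pre-dose baseline; curves fitted for decrease in interburst interval relative to DMSO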
Procedure, shortened: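 Percent change in mean single-electrode interburst interval was calculated per well from 40 min recordings before and after compound (0.03-40 uM). Recordings were made at 37 C on rat cortical cultures at DIV 13 or 15, with spikes detected at 8x rms threshold.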

[15] = CCTE_Shafer_MEA_acute_burst_percentage_mean: CCTE's Neural Acute Assay for Percentage of Spikes in a Burst, Shafer Lab (AID 2284017);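 as to AC50: curve fitted for loss of signal so potency reflects decreased burst percentage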
Procedure, shortened: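 Well-level mean burst percentage from a 40-min recording after compound (0.03-40 uM) expressed as percent change from a 40-min baseline at 37C. Cultures: primary rat cortical neurons on MEA, dosed on DIV 13 or 15; fitted downward relative to DMSO.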

[16] = CCTE_Shafer_MEA_acute_burst_percentage_std: CCTE's Neural Acute Assay for Standard Deviation of Burst Percentage, Shafer Lab (AID 2284018);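 also: fitted in the negative direction so actives lower burst percentage SD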
Procedure, shortened: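 Rat primary cortical neurons on 48-well MEAs, DIV 13 or 15, 37 C. 40-min baseline then 40-min recording with compound (0.03-40 uM); well-level SD of per-electrode burst spike percentage, expressed as percent change from baseline.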

[17] = CCTE_Shafer_MEA_acute_per_network_burst_spike_number_mean: CCTE's Neural Acute Assay for Average Number of Spikes in a Network Burst, Shafer Lab (AID 2284019);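 as to AC50: curve fitted for loss of signal so actives reduce spikes per network burst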
Procedure, shortened: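 Rat primary cortical neurons on 48-well MEA at DIV 13 or 15, 37 C; compounds 0.03-40 uM, at least three wells each. 40-min baseline then 40-min exposure recording; percent change in mean spikes per network burst.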

[18] = CCTE_Harrill_HTTr_Apoptosis_PRF_DMEM_12hr: (Pilot) CCTE's 12-hour Apoptosis Assessment for the High-Throughput Transcriptomics (HTTr) Platform, in MCF-7 cells cultured in phenol red-free DMEM + 10% charcoal-stripped fetal bovine serum, Harrill Lab (AID 2283985)
Procedure, shortened: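 MCF-7 cells in phenol red-free DMEM with 10% charcoal-stripped FBS, eight-point dilution series, 12 h exposure. Caspase-3/7 activation imaged by high content imaging with CellEvent Green reagent; bidirectional fit vs DMSO.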

[19] = CCTE_Harrill_HTTr_Apoptosis_PRF_DMEM_24hr: (Pilot) CCTE's 24-hour Apoptosis Assessment for the High-Throughput Transcriptomics (HTTr) Platform, in MCF-7 cells cultured in phenol red-free DMEM + 10% charcoal-stripped fetal bovine serum, Harrill Lab (AID 2283986)
Procedure, shortened: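 MCF-7 cells in phenol red-free DMEM with 10% charcoal-stripped FBS, exposed 24 h across an eight-point dilution series. Caspase-3/7 activation imaged with CellEvent Green by high content imaging; bidirectional fitting against DMSO.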

Measured: AC50

Nucleoli Translocation, AR (gene 367), sequence (P10275 whole entry, looked up): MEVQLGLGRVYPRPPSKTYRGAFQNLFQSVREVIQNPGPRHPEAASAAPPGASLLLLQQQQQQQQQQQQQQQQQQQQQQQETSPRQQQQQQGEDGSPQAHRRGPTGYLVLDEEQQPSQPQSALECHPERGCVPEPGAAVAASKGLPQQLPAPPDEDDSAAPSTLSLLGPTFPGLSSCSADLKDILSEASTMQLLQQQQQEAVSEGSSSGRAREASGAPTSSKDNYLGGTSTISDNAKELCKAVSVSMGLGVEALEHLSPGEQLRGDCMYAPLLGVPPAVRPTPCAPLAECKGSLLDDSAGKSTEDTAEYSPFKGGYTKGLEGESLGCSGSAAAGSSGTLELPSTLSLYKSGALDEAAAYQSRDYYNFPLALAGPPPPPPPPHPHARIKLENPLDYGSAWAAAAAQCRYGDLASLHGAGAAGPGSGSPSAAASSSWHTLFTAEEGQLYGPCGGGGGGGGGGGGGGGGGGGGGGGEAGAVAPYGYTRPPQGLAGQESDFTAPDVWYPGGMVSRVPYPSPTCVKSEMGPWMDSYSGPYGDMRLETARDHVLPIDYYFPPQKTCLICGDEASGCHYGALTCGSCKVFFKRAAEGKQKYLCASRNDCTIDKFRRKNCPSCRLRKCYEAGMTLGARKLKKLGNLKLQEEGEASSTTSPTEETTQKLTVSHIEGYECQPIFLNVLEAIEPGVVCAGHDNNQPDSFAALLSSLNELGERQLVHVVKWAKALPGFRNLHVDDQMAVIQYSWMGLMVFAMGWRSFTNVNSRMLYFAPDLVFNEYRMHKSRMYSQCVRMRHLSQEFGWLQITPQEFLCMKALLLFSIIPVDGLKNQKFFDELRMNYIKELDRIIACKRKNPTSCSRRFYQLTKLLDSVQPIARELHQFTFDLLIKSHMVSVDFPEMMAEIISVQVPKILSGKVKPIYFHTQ

CC12CC1(C)C(=O)N(c1cc(Cl)cc(Cl)c1)C2=O (centres undefined)
inactive: [2] | [3] | [4] | [5]
active: [1] 0.134 µM

COP(=S)(OC)Oc1ccc(Sc2ccc(OP(=S)(OC)OC)cc2)cc1
active: DIO1 (gene 1733) 1.19 µM
inactive: [1] | [2] | [3] | [4]

O=[N+]([O-])c1ccc(O)c([N+](=O)[O-])c1
inactive: [1] | [7] | [8] | [3] | [4] | [5]
active: [6] 13 µM and 10.3 µM

CC(C)(c1ccccc1)c1ccc(O)c(C(C)(C)c2ccccc2)c1
active: [7] 50 µM | [9] 8.24 µM | [10] 8.32 µM | [14] 4.19 µM | [15] 7.18 µM | [16] 20 µM
inactive: [6] | [8] | [3] | [4] | [11] | [12] | [13] | [17]

CC(=O)[O][Hg][c]1ccccc1
inactive: [2] | [8] | [9] | [10] | [4] | [13] | [16]
active: [1] 0.29 µM | [6] 13.1 µM | [7] 13.1 µM | [3] 53.5 µM | [5] 50 µM | [11] 0.91 µM | [12] 29.5 µM | [14] 0.941 µM | [15] 1.13 µM | [17] 0.331 µM

CCSC(C)CC1CC(=O)C(C(CC)=NOC/C=C/Cl)=C(O)C1 (centres undefined)
inactive: [1] | [2] | [3] | [4]

CCOP(=S)(OCC)Oc1nc(Cl)c(Cl)cc1Cl
active: [1] 50 µM
inactive: [2] | [6] | [7] | [8] | [3] | [4] | [5]

CCCCCCCCc1ccc(O)cc1
active: DIO1 (gene 1733) 57.1 µM | [6] 50 µM | [7] 39.5 µM | [9] 3 µM | [10] 3.15 µM | [11] 2.53 µM | [14] 5 µM | [15] 12.7 µM | [16] 20 µM
inactive: [8] | [3] | [4] | [5] | [12] | [13] | [17]

C[C@@H]1C[C@@H]([C@H](O)CC2CC(=O)NC(=O)C2)C(=O)[C@@H](C)C1
inactive: [18] | [19] | [3] | [4] | [5]

C=C(C)C(=O)[O][Sn]([CH2]CCC)([CH2]CCC)[CH2]CCC
inactive: [8] | [13] | [14] | [17]
active: [6] 6.57 µM | [7] 5.4 µM | [9] 0.0312 µM | [10] 0.0311 µM | [3] 22.3 µM | [4] 11 µM | [5] 11 µM | [11] 0.0118 µM | [12] 3.11 µM | [15] 0.0833 µM | [16] 20 µM

ClC1(Cl)C2(Cl)C3(Cl)C4(Cl)C(Cl)(Cl)C5(Cl)C3(Cl)C1(Cl)C5(Cl)C24Cl (centres undefined)
inactive: [1] | [9] | [10] | [3] | [4] | [5] | [11] | [12] | [13] | [14] | [15] | [16] | [17]

COP(=O)(OC)OC
inactive: [1] | [2] | [3] | [4] | [5]

C=CCc1ccc(OC)cc1
inactive: [1]

C=CC(=O)OCCCCCC(C)C
inactive: [1] | [2]
active: DIO1 (gene 1733) 30.8 µM

Cc1ccccc1C(=O)Nc1cccc(OC(C)C)c1
inactive: [1] | [2] | [3] | [4] | [5]

Clc1ccc(COC(Cn2ccnc2)c2ccc(Cl)cc2Cl)cc1 (centres undefined)
inactive: [3] | [4] | [5]
active: [1] 10.1 µM | [2] 50 µM

c1cc[c]([Hg][c]2ccccc2)cc1
active: [1] 70.3 µM
inactive: [2]

C[C@H]1O[C@@H](O[C@H]2[C@@H](O)C[C@H](O[C@H]3[C@@H](O)C[C@H](O[C@H]4CC[C@@]5(C)[C@H](CC[C@@H]6[C@@H]5CC[C@]5(C)[C@@H](C7=CC(=O)OC7)CC[C@]65O)C4)O[C@@H]3C)O[C@@H]2C)C[C@H](O)[C@@H]1O
inactive: [2] | [3] | [4] | [5]
active: [1] 8.23 µM and 5.95 µM

CC(C)(C)CC(C)(C)c1ccc(O)cc1
active: DIO1 (gene 1733) 90.7 µM | [6] 27.6 µM | [7] 27.7 µM | [9] 6.06 µM | [10] 6.07 µM | [14] 5 µM
inactive: [8] | [3] | [4] | [5] | [11] | [12] | [13] | [15] | [16] | [17]

CCC(=O)C(CC(C)N(C)C)(c1ccccc1)c1ccccc1 (centres undefined)
inactive: [1] | [2] | [3] | [4] | [5] | [11] | [13] | [14] | [16] | [17]
active: [9] 0.0569 µM | [10] 0.052 µM | [12] 0.208 µM | [15] 26.2 µM

O=c1[nH]c(=O)[nH]c(=O)[nH]1
inactive: [1] | [2] | [3] | [4] | [5]

CC(C)CCCCCCOC(=O)c1ccccc1C(=O)OCCCCCCC(C)C
inactive: [1] | [3] | [4] | [5]
